BoNT F protease: BoNT/F light chain protease inhibitors, primary screen, biochemical, flow cytometry, MLPCN library. Botulinum neurotoxin type F light chain protease (Clostridium botulinum). Multiplex microsphere protease cleavage assay. inhibition, % at 10 µM. hit rate 0.22% among 360,000; in the data active means inhibition above about 35%, passing the limit was not always enough; inconclusive means no clear call, values can overlap the other calls; further: plate controls were buffer without enzyme for full effect and enzyme alone for no effect
Anthrax LF prot: Bacillus anthracis LF protease inhibitors, primary screen, biochemical, multiplex microsphere, MLPCN library | Lethal factor (Bacillus anthracis), P15917 | multiplex microsphere protease cleavage assay | inhibition, % at 10 µM | hit rate 0.12% among 360,000; further: plate controls were buffer without enzyme for full effect and enzyme alone for no effect
BoNT A protease: BoNT/A light chain protease inhibitors, primary screen, biochemical, flow cytometry, MLPCN library | AID 588499, 2011 | inhibition, % at 10 µM | hit rate 0.17% among 360,000 | multiplex microsphere protease substrate cleavage | Botulinum neurotoxin type A light chain protease (Clostridium botulinum A str. ATCC 3502); further: plate controls were buffer without enzyme for full effect and enzyme alone for no effect
Mtb FBA inh: Mtb FBA enzyme inhibitors, primary screen, biochemical, fluorescence, strain H37Rv. Fructose-bisphosphate aldolase (Mycobacterium tuberculosis (strain ATCC 25618 / H37Rv)), …. purified M. tuberculosis FBA, fluorescence read-out. inhibition, % at 1 µM. hit rate 2.3% among 360,000; in the data active means inhibition above about 27%;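 further: 0% = vehicle and 100% = reference inhibitor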
Target sequence (P9WQA3 whole entry, looked up): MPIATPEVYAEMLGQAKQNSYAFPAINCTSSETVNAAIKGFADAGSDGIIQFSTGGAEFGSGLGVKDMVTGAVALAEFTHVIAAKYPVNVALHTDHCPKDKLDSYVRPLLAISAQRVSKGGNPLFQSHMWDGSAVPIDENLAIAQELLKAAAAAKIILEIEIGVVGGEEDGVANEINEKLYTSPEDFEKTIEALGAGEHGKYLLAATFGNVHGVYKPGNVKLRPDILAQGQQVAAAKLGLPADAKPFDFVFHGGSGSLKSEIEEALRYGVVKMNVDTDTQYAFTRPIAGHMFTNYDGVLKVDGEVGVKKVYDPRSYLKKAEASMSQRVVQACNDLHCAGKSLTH
Autofluor counter: compound fluorescence in toxin protease inhibitor counterscreen. hit rate 3.1% among 360,000. compound autofluorescence counterscreen, microsphere flow cytometry; hits give high values. fluorescence intensity (concentration not given with the values); in the data active means fluorescence intensity above about 16000; inconclusive means no clear call, values can overlap the other calls
GDH-TPI inh: GDH-TPI coupling enzyme inhibitors, primary screen, artefact control for M. tuberculosis FBA inhibitor project, biochemical, absorbance, full deck; GDH-TPI coupled enzyme counterscreen, NADH absorbance; inhibition, % at 4.8 µM; hit rate 1.2% among 360,000; AID 588335, 2011; in the data active means inhibition above about 30%;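 further: 0% = DMSO wells and 100% = wells lacking the enzyme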
Numbers without * were called inactive; ? = inconclusive; . = no result given; + = active, no number. Sampled rows, rich in hits. Any-hit rate of the full collection: about 6.7%. Unless noted, no stated cut-off is given here; in the data, active means inhibition above about 30%; inconclusive means no clear call, values can overlap the other calls; inactive means below that.

SMILES	BoNT F protease	Anthrax LF prot	BoNT A protease	Mtb FBA inh	Autofluor counter	GDH-TPI inh
CC(=NCCN1CCOCC1)C1=C(O)c2ccccc2C1=O	2.9	-5.9	0.0	5.6	3303	7.2
COCCNC(=O)C(NC(=O)C1CCCCC1)C12CC3CC(CC(C3)C1)C2 (stereo not drawn)	2.7	0.5	0.5	4.5	4299	4.5
C=CCn1c(=O)/c(=C\c2ccsc2)s/c1=C(/C#N)C(=O)NCCN1CCOCC1	-7.7	-2.9	-0.4	0.6	3550	7.5
CCCC1=C(C(=O)OCC)C(c2ccc(F)cc2)n2ncnc2N1 (stereo not drawn)	-13.3	-1.7	0.0	0.8	3021	-10.5
COc1ccc(Cn2c(O)c(/C=N/NC(=O)c3ccncc3)c(=O)[nH]c2=O)cc1	.	.	.	2.2	.	42.1*
CC(C)CN1CCN(Cc2cc(F)ccc2-n2cccn2)CC1CCO (stereo not drawn)	1.4	0.1	0.1	-7.1	2062	10.4
CC(CC(=O)O)CC(=O)Nc1ccccc1C(=O)O (stereo not drawn)	-4.6	3.3	-0.4	7.9	22711*	5.6
N#Cc1nc(COc2ccc(F)cc2)oc1NCCN1CCOCC1	4.4	-2.6	-0.1	0.7	4219	-4.4
COc1ccc(N2C(=O)CC(N3CCN(c4ccc(S(C)(=O)=O)cc4)CC3)C2=O)cc1 (stereo not drawn)	-1.3	-0.7	2.2	0.1	18815*	0.5
O=c1c2[nH]cnc2n(-c2ccc(F)cc2)c(=O)n1Cc1ccccc1	-2.8	6.2	0.0	-0.8	3113	-4.8
Cn1nc(C(F)(F)F)c(/C=N/OC(=O)c2ccccc2Cl)c1SCc1ccccc1Cl	1.2	-0.1	1.7	-0.6	22148*	12.8
CCOC(=O)C1=C(CC)Nc2ccccc2N=C1NC(=O)c1ccc(S(=O)(=O)N2CCCC2)cc1	-3.3	-4.0	-0.3	1.1	4258	6.2
N=c1c(C(=O)NC2CCCC2)cc2c(=O)n3ccccc3nc2n1CC1CCCO1 (stereo not drawn)	-22.3	-3.3	-5.9	+	4355	10.4
COc1ccc(Cl)cc1C(=O)Nc1ccc2c(c1)OCO2	-6.4	-11.6	-1.0	1.4	8744	1.8
CN(C)C(=O)Oc1ccc(-c2cn3cc(Cl)ccc3n2)cc1	2.0	-2.5	2.4	13.2	7453	16.0
O=C(NCc1ccccc1)c1cccc(OCC(=O)N2CCN(C(=O)c3ccco3)CC2)c1	1.4	3.0	?	-0.2	20088*	-5.8
COc1ccc(OC)c(N=c2oc3cc(O)ccc3cc2C(N)=O)c1	?	?	?	116.2*	?	9.1
O=C(c1cc(-c2ccc(Cl)cc2)n(-c2cc(Cl)ccc2Cl)n1)N1CCOCC1	-9.1	-3.9	0.5	-1.1	2529	1.9
COc1ccc(C2C=C(C)Nc3nc(SC)nn32)cc1 (stereo not drawn)	-7.8	-5.4	-0.8	149.3*	2497	20.1
CC1=C(C(=O)Nc2ccccc2)C(c2ccccc2[N+](=O)[O-])NC(=O)N1 (stereo not drawn)	-8.9	-1.1	-0.6	3.1	2077	13.6
CC(=O)Nc1ccc(-c2ccnc3c2CC(C)(C(=O)NCCN(C)C)O3)cc1 (stereo not drawn)	-5.9	-6.0	0.2	9.7	3888	7.1
Cc1nn(-c2ccccc2)c(C)c1C1C(C#N)=C(N)Oc2n[nH]c(C)c21 (stereo not drawn)	35.8*	4.9	3.5	-1.9	3695	-13.4
COc1ccc(-c2c(NC(=O)CC(C)C)n(C)c3ccccc3c2=O)cc1OC	-10.3	33.4*	-0.2	-1.0	3179	7.2
CCOC(=O)C1CCCN(c2oc(-c3ccc(OC)cc3)nc2C#N)C1 (stereo not drawn)	3.1	-3.2	0.1	131.8*	4053	-1.9
Cn1c(N/N=C/c2c[nH]c3ccccc23)nc2ccccc21	-20.7	-6.8	0.2	2.2	4158	58.1*
SMILES	BoNT F protease	Anthrax LF prot	BoNT A protease	Mtb FBA inh	Autofluor counter	GDH-TPI inh
CCOC(=O)C1CCN(C(=O)N(C)C)CC1	1.0	-3.4	0.1	-0.6	23160*	0.6
Cc1cc(C)nc(NC(=O)/C=C/c2ccc3c(c2)OCO3)c1	-9.2	-2.1	0.7	13.2	2547	40.0*
CC1CCCCC12NC(=O)N(CC(=O)NC(=O)NCc1ccco1)C2=O (stereo not drawn)	-2.3	-1.8	0.6	2.3	22867*	1.3
COC(=O)Nc1ccc(S(=O)(=O)N2CCCc3cccc(O)c32)cc1	-3.3	-3.3	0.9	-0.6	2979	1.3
CCOC(=O)C1CCN(C(=O)c2sccc2Cl)CC1	-4.1	2.0	-0.2	+	6943	2.9
O=C(O)c1ccc(/C=N\Nc2ccccn2)cc1	-0.8	-4.2	-0.7	-3.0	4498	54.1*
CCCn1c(SCC(=O)N2c3ccccc3Sc3ccccc32)nc2c1c(=O)n(C)c(=O)n2C	-2.1	0.9	0.1	2.2	5770	6.4
CCCCN(C(=O)CCC(=O)Nc1cc(C)on1)C(C(=O)NC1CCCC1)c1ccccc1OCC (stereo not drawn)	3.0	-0.2	1.5	-2.0	5460	3.0
Oc1cccc(/C=N/NC(=S)NCCN2CCOCC2)c1O	-7.1	-1.8	-0.6	-1.8	4308	16.0
COc1ccc(C(=O)Nc2n[nH]c(-c3ccncc3)n2)cc1	-4.5	-3.6	-5.5	-1.5	18001*	7.5
COc1ccc(/C(O)=C/C(=O)C(=O)Nc2c(C)n(C)n(-c3ccccc3)c2=O)cc1	1.7	-10.0	2.0	-1.5	21666*	34.0*
O=C(/C=C/c1ccccc1)N1CCCN(C(=O)/C=C/c2ccccc2)CC1	-1.7	-4.3	0.2	0.0	20323*	-5.1
Cc1ccc(C(=O)N/N=C/c2ccc(N3CCOCC3)cc2)c(C)c1	2.4	-1.0	0.5	1.0	2219	34.3*
COc1cccc(CC(C(=O)Nc2cc(C)ccc2C)c2nn[nH]n2)c1OC (stereo not drawn)	0.5	0.6	0.6	5.7	22565*	5.7
N#Cc1nc(Cc2cccc3ccccc23)oc1NCc1ccco1	-0.8	-12.9	1.2	0.3	22710*	-2.5
CCOC(=O)c1c(C)c(C(=O)NCc2ccc3c(c2)OCO3)c(C)n1CC	-2.1	0.8	-0.5	-1.8	2126	-2.2
COc1ccc2c(=O)c(-c3ccccc3C)c(C)oc2c1	-7.7	1.1	0.3	-1.6	2358	-2.7
Cc1oc(-c2ccccc2Cl)nc1CSCC(=O)NC1CCCC1	-2.1	-2.6	-0.3	0.9	3784	-6.6
Cc1c(Cl)cccc1NC(=O)CN1CCC(C(O)(c2ccccc2)c2ccccc2)CC1	-7.3	0.6	-4.0	-2.3	21085*	-15.7
COc1ccc(S(=O)(=O)NCc2ccccc2)cc1	-8.9	-2.4	-5.1	1.3	21265*	-9.0
c1ccc2c(COn3nnc4ccccc43)cccc2c1	-0.1	1.4	1.7	0.6	21859*	7.6
c1ccc2sc(-c3ccncc3)nc2c1	6.4	2.0	-0.2	2.2	3892	7.5
CCc1ccc(N2CC34C=CC(O3)C(C(=O)OC(C)C)C4C2=O)cc1 (stereo not drawn)	-2.3	-3.7	-0.1	0.3	5748	-5.0
COc1ccc(-c2noc(CCC(=O)NCC3CCCO3)n2)cc1OC (stereo not drawn)	-2.5	1.6	-0.5	-2.9	5897	5.2
